Hits are enriched below; roughly 9.4% of the tested compounds scored in any of these assays.
ELG1 repair inh = qHTS screen for small molecules that inhibit ELG1-dependent DNA repair in human embryonic kidney (HEK293T) cells expressing luciferase-tagged ELG1; HEK293T ELG1-luciferase reporter, luminescence, 16 h; DNA damage induced by 5-fluorouridine; Potency, µM (doses to about 46.1 µM), hits mostly inhibitors; actives 2.3% (n = 330,000); note: nearly all actives have a fitted effect of over 55% in size
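Luminescence from the luciferase reporter, measured 30 min after ONE-Glo reagent at room temperature, was the read-out. Beforehand, 2,000 cells per well were exposed for 16 hr at 37 °C to 5-fluorouridine together with compound or vehicle.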
NPC1 prom act = qHTS Assay for NPC1 Promoter Activators. Huh7 NPC1 promoter luciferase reporter, 24 h. Potency, µM (top dose mostly 9.22 µM), usual class: activators. actives 2.4% (n = 320,000); note: nearly all actives have a fitted effect of over 60% in size
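NPC1 promoter–luciferase Huh7 cells; 24 h compound; luminescence.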
Rab9 prom act = qHTS Assay for Rab9 Promoter Activators | Huh7 Rab9 promoter-luciferase reporter, luminescence, 24 h | Potency, µM (highest dose often 9.22 µM), most hits filed as activators | actives 2.8% (n = 320,000); note: nearly all actives have a fitted effect of over 60% in size
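Huh7 cells stably carrying a Rab9 promoter-luciferase reporter, 1500 cells per well in OP-MEM I with 10% FBS, treated with compound 24 hours at 37C. Luciferase activity read by luminescence after 10 minutes with Amplite reagent.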
SMN2 splice up = qHTS Assay for Enhancers of SMN2 Splice Variant Expression | HEK293 SMN2-luciferase splicing reporter, luminescence, 30-36 h | Potency, µM (titrated, usually from 46.1 µM), usual class: activators | actives 2.8% (n = 210,000) | AID 1458, 2008; note: nearly all actives have a fitted effect of over 55% in size
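HEK293 cells carry an SMN2 […]–luciferase reporter in which exon 7 inclusion puts luciferase in frame. Cells were plated 10-12 h before compound addition, then incubated 30-36 h at 37C. ONE-Glo luminescence was read; sodium butyrate at 4.5 mM final served as control.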
ELG1 genotox = qHTS screen for small molecules that induce genotoxicity in human embryonic kidney (HEK293T) cells expressing luciferase-tagged ELG1 | HEK293T ELG1-luciferase reporter, luminescence, 16 h | Potency, µM (top dose mostly 46 µM), actives largely listed as activators | actives 1.3% (n = 330,000); note: nearly all actives have a fitted effect of over 60% in size
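Quantitative HTS format in 1536-well plates. HEK293T ELG1-luciferase reporter cells receive test compound and are incubated 16 hr at 37 °C, 5% CO2; ONE-Glo added, 30 min room temperature, then luminescence read.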
FLuc counter = qHTS profiling assay for firefly luciferase inhibitor/activator using purifed enzyme and Km concentrations of substrates (counterscreen for miR-21 project). Luciferin 4-monooxygenase (Photinus pyralis), P08659. purified FLuc, Km substrates, luminescence inhibition. Potency, µM (top dose mostly 57.5 µM), actives largely listed as inhibitors. actives 6.9% (n = 360,000). AID 588342, 2011; note: nearly all actives have a fitted effect of over 55% in size
Target sequence (P08659 whole entry, looked up): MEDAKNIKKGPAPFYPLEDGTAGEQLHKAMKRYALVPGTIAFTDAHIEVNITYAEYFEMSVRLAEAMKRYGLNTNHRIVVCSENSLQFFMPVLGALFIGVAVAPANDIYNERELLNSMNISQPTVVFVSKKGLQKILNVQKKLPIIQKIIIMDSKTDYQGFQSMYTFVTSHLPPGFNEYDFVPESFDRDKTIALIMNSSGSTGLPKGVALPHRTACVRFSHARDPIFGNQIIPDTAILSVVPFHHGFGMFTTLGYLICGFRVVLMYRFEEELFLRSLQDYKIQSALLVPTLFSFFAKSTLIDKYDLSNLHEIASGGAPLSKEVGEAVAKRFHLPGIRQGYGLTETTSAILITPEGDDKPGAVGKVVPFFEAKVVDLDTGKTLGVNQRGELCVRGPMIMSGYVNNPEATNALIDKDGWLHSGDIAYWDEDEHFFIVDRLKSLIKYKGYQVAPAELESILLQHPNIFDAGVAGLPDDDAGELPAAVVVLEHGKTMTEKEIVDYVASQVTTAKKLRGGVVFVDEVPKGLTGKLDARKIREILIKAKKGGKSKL
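Purified P. pyralis luciferase, 10 nM final, with Km-level 10 uM D-luciferin and 10 uM ATP in 50 mM Tris acetate pH 7.5, 10 mM Mg acetate, 0.01% Tween-20, 0.05% BSA; 6-point qHTS titration about 60 µM downward; luminescence read.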
A number is an active result; 0 = inactive; ? = inconclusive; - = not tested or not shown; ! = repeats disagree; [ ] = dose if it differs, or a comment. Calls come from the whole dose curve; as a rule, active = well fitted curve in the direction sought with a large enough effect; inconclusive = small, poorly fitted or top-dose-only effect, or another doubt; inactive = no such curve, though single readings can be large; an effect the other way counts as inactive or inconclusive.

SMILES	ELG1 repair inh	NPC1 prom act	Rab9 prom act	SMN2 splice up	ELG1 genotox	FLuc counter
Cc1cc(=O)[nH]c(SCCOc2ccc(OC(C)C)cc2)n1	?	?	?	?	5.2µM	15µM
COc1ccc(-c2csc3ncnc(N4CCN(c5cccc(C)c5C)CC4)c23)cc1	?	0	0	-	0	0
COc1ccc(OCCSc2nc3nc(C)cc(C)n3n2)cc1	0	0	0	0	0	0
COc1ccc2c(COC(=O)c3n[nH]c4ccccc34)cc(=O)oc2c1	?	3.16µM	3.55µM	20µM	?	3.01µM
CCOC(=O)c1sc2nc(C)nc(N3CCN(S(=O)(=O)c4ccccc4)CC3)c2c1C	23.1µM	-	-	-	0	-
O=C(O)Cn1c(SCc2cccc3ccccc23)nc2ccccc21	0	0	0	0	0	16.9µM
Cc1ccc(-n2nc(C(=O)N3CCC(C)CC3)c(=O)n(C)c2=O)cc1	-	-	-	-	-	0
CC(=O)c1cccc(Nc2nc(-c3cccc([N+](=O)[O-])c3)cs2)c1	?	0	0	11.2µM	1.46µM	0
O=C(Nc1ccc(F)cc1)NC1CCN(Cc2ccccc2)CC1	0	0	0	0	0	0
CCc1ccccc1NC(=O)C1CCN(c2nn3c(=O)cc(C)nc3s2)CC1	-	-	-	0	-	0
COc1ccc(/C=C/C(=O)NCCN=C2NS(=O)(=O)c3ccccc32)cc1	0	0	0	0	0	15.1µM
COc1ccc(-n2c(-c3ccc(Br)cc3)c[n+]3c2CCC3)cc1	1.8µM	0	0	0	0	0
CC(NC(=O)c1ccco1)C(=O)Nc1nccs1 (stereo not drawn)	0	-	-	-	0	-
COc1ccc(Nc2ncc3c(n2)CCN(Cc2cccc(F)c2F)C3)c(OC)c1	-	-	-	-	-	0
Cc1ccc2nc3sc(C(=O)NCc4ccco4)c(N)c3cc2c1	?	?	2µM	4.47µM	9.2µM	0.849µM
C(=N\Nc1nc(-c2ccccc2)cs1)/c1ccncc1	?	3.2µM	?	-	0	11µM
CC1=C(C(=O)Nc2ccccc2)C(c2ccncc2)n2nc(SCc3ccccc3)nc2N1 (stereo not drawn)	-	-	-	0	-	0
O=C1NC(=Nc2cccnc2)S/C1=C\c1cccc(F)c1	0	0	0	-	0	30.1µM
CCOC(=O)C1C(=O)C=C(N2CCOCC2)CC1c1cccc(OC)c1 (stereo not drawn)	0	0	0	-	0	0
COc1cc(C(=O)Nc2cc(-c3cn4cccnc4n3)ccc2C)cc(OC)c1OC	?	0	?	0	0	12µM
Cn1c(N)c(C(=O)c2cc(-c3ccccc3)nc3ccccc23)c(=O)n(C)c1=O	?	0	0	11.2µM	?	5.36µM
Cc1ccc(Nc2ncc(C(=O)N3CCN(c4ccc(F)cc4)CC3)c3ccccc23)cc1Cl	-	-	-	0	-	0
CCc1ccc(NC(=O)c2cc(C)no2)cc1	?	?	?	-	?	12µM
S=C(c1ccc(-c2cc(Cl)ccc2Cl)o1)N1CCOCC1	0	0	0	0	0	?
O=S(=O)(O)CCCc1cccc2ccccc12	-	-	-	0[9.22 µM]	-	-
SMILES	ELG1 repair inh	NPC1 prom act	Rab9 prom act	SMN2 splice up	ELG1 genotox	FLuc counter
Cc1ccnc(NC(=O)/C=C/c2ccccc2Cl)c1	?	0.708µM	1.12µM	1.26µM	?	0.601µM
CN(C)/C=C/C(=O)c1ccc(Cl)cc1Cl	0	0	0	0	0	0
COc1cc(C(C(=O)NC2CCCCC2)N(C(=O)Cc2c[nH]c3ccccc23)c2ccccc2C)cc(OC)c1OC (stereo not drawn)	0	0	0	0	0	0
O=C(Nc1cccc(Cl)c1)N1CCc2ccccc2C1	?	2.82µM	3.16µM	-	?	9.53µM
COc1ccc2nc(NC(=O)CSc3nc(SC)ns3)sc2c1	?	0	?	?	0	?
Cc1cc(/C=C2\SC(=Nc3ccccc3)NC2=O)c(C)n1-c1ccc(S(N)(=O)=O)cc1	11µM	0	0	0	0	?
COc1ccccc1-c1noc(-c2cccs2)n1	?	1.6µM	2.2µM	11µM	?	7.6µM
COc1cc(NC(=S)Nc2ccccn2)cc(OC)c1	0	0	0	0	0	9.53µM
CCOc1ccc(NC(=O)Cn2cc(C(=O)c3ccc(CC)cc3)c(=O)c3cc(C)ccc32)cc1	-	-	-	0	-	0
C=CCN(CC=C)c1cnn(-c2nc3ccccc3[nH]2)c(=O)c1Cl	?	2µM	0.71µM	-	?	6µM
COc1cccc(C(=O)/C=C/Nc2cccc(O)c2)c1	?	?	?	0	2.3µM	0.21µM
O=C(O)c1cc(-c2ccco2)nc2ccccc12	0	0	0	0	0	21.3µM
NC(C(=O)O)c1ccc(P(=O)(O)O)cc1 (stereo not drawn)	-	-	-	0	-	-
O=C1c2ccccc2C(=O)c2c(NCCc3ccc(O)cc3)ccc(NCCc3ccc(O)cc3)c21	-	0	0	-	-	-
CC(=O)c1ccc(-c2ccc(C(=O)Nc3nc(C)c(C(C)=O)s3)o2)cc1	0	0	0	-	0	0
Cn1c(NC(=O)c2ccc(F)cc2)nc2ccccc21	?	3.5µM	4µM	-	?	3µM
CC(=O)c1ccccc1NS(=O)(=O)c1cc2c(cc1C)NC(=O)CO2	-	-	-	-	-	0
O=C(NN1CCOCC1)c1ccc(Cl)c([N+](=O)[O-])c1	0	0	0	-	0	0
COc1cccc(C(=O)CSc2nccn2C)c1	?	1.58µM	2.51µM	-	?	16.9µM
O=C(NCCc1ccccc1)c1ccc2c(=O)[nH]c3c(C(=O)NCC4CCCO4)sc(=S)n3c2c1 (stereo not drawn)	0	0	0	-	0	?
CN1CCN(C(=O)c2cc(-c3ccccc3)on2)CC1	?	?	?	?	0	?

Screening results as filed in PubChem BioAssay.
